Measured values published in PubChem BioAssay (EPA / NIEHS).
Records with an inconclusive call do not appear. Active and inactive are the calls of the source. How the source made its calls, unless noted: active means hit-call score of the fitted dose curve at least 0.9, where 1 is the maximum; inconclusive means response in the unintended direction; inactive means score below 0.9.

Key:
[1] = TOX21_p53_BLA_p2_viability: Viability Assessment in the Tox21 HCT-116 p53 Agonism Beta-lactamase Assay, Phase 2 (AID 2283591);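 further: actives lower the ATP signal meaning cytotoxicity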
In short: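 HCT116 p53-bla cells, 4000/well, dosed after 5 h plating (217-fold dilution of DMSO stocks) and incubated 16 h at 37C. Viability taken as cellular ATP by CellTiter-Glo luminescence after 30 min RT; signal loss marks cytotoxicity.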

[2] = target: Cellular tumor antigen p53 (Homo sapiens) (UniProt P04637); test: TOX21_p53_BLA_p2_ratio: Tox21 HCT-116 p53 Agonism Beta-lactamase Assay, Ratio, Phase 2 (AID 2283592)
In short: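 An inducible beta-lactamase reporter in HCT116 cells signals p53 pathway activation. After 16 h chemical exposure at 37C, cells load CCF4-AM substrate for 2 h at room temperature; activity is the cleaved/uncleaved emission ratio relative to DMSO.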

[3] = target: Cellular tumor antigen p53 (Homo sapiens) (UniProt P04637); test: TOX21_p53_BLA_p3_ratio: Tox21 HCT-116 p53 Agonism Beta-lactamase Assay, Ratio, Phase 3 (AID 2283596)
In short: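 HCT116 p53-bla cells (4000/well) given compound in DMSO (217-fold dilution) after 5 h, incubated 16 h at 37C. CCF4-AM substrate 2 h at room temperature; 460/530 nm emission ratio, gain fitted against DMSO.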

[4] = TOX21_p53_BLA_p4_viability: Viability Assessment in the Tox21 HCT-116 p53 Agonism Beta-lactamase Assay, Phase 4 (AID 2283597);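 further: hits lower the luminescence signal meaning cytotoxicity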
In short: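 Compound exposure of HCT116 cells lasts 16 h at 37C, 5% CO2, with DMSO stocks diluted 217-fold. Cellular ATP is then quantified by CellTiter-Glo luminescence after 30 min at room temperature.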

[5] = target: Cellular tumor antigen p53 (Homo sapiens) (UniProt P04637); test: TOX21_p53_BLA_p5_ratio: Tox21 HCT-116 p53 Agonism Beta-lactamase Assay, Ratio, Phase 5 (AID 2283599)
In short: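 HCT-116 p53-bla cells (4000/well) plated 5 h, dosed with compound (217-fold DMSO dilution) for 16 h at 37 C; CCF4-AM substrate 2 h at room temperature. Activity is the 460/530 nm emission ratio (405 nm excitation), fitted in gain-of-signal direction versus DMSO.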

[6] = target: Cellular tumor antigen p53 (Homo sapiens) (UniProt P04637); test: TOX21_p53_BLA_p4_ratio: Tox21 HCT-116 p53 Agonism Beta-lactamase Assay, Ratio, Phase 4 (AID 2283601)
In short: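 HCT-116 p53 beta-lactamase reporter cells (4000/well) preincubated 5 h, then compound (217-fold dilution of DMSO stock) for 16 h at 37C. CCF4-AM substrate added 2 h at room temperature; 460/530 nm emission ratio fitted upward versus DMSO.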

[7] = TOX21_p53_BLA_p5_viability: Viability Assessment in the Tox21 HCT-116 p53 Agonism Beta-lactamase Assay, Phase 5 (AID 2283600)
In short: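 Counter-readout for cytotoxicity: ATP-dependent luminescence from CellTiter-Glo, read in the beta-lactamase wells after 30 min at RT, following a 16 h compound exposure at 37C.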

[8] = CCTE_Harrill_HTTr_Viability_MCF7: CCTE's 6-hour Cell Viability Assessment for the High-Throughput Transcriptomics (HTTr) Platform, in MCF-7 cells cultured in DMEM + 10% fetal bovine serum, Harrill Lab (AID 2284010; active means hit-call score of the fitted dose curve at least 0.9, where 1 is the maximum; inactive means score below 0.9)
In short: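 Cells were dosed with chemicals in an eight-point dilution series, imaged 6 hours later for propidium iodide uptake, and the endpoint was analyzed by bidirectional fitting against DMSO as negative control.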

[9] = CCTE_Harrill_HTTr_Apoptosis_MCF7: CCTE's 6-hour Apoptosis Assessment for the High-Throughput Transcriptomics (HTTr) Platform, in MCF-7 cells cultured in DMEM + 10% fetal bovine serum, Harrill Lab (AID 2284011; active means hit-call score of the fitted dose curve at least 0.9, where 1 is the maximum; inactive means score below 0.9)
In short: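 Cells are dosed with test chemicals at eight concentrations and imaged 6 hours later for caspase-3/7 activity using a green fluorogenic detection reagent. Activity is fitted in both directions against DMSO controls.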

Measured: outcome

Chain of Cellular tumor antigen p53 (Homo sapiens) (P04637 whole entry, looked up): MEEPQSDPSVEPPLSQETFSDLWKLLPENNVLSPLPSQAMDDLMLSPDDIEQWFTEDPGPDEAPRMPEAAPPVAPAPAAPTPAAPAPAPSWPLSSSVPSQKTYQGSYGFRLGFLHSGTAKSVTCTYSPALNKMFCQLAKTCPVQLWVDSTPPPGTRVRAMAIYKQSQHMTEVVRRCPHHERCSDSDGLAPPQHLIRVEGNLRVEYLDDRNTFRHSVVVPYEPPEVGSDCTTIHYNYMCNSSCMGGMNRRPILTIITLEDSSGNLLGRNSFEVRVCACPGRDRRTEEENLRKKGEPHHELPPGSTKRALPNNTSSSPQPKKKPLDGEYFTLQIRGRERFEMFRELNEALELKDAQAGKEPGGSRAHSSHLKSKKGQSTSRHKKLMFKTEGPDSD

CO
not listed: [7] | [8] | [9]
inactive: all other assays above

CC[N+](CC)(CC)CCC(O)(c1ccccc1)C1CCCCC1 (stereo unspecified)
not listed: [5] | [8] | [9]
inactive: all other assays above

O=S(=O)(O)CCO
not listed: [5] | [8] | [9]
inactive: all other assays above

CN=C(NC#N)NCCSCc1csc(N=C(N)N)n1
not listed: [7] | [8] | [9]
inactive: all other assays above

O=Cc1cccc(Br)c1
not listed: [7] | [8] | [9]
inactive: all other assays above

C=C(C)C(=O)OCCC[Si](Cl)(Cl)Cl
not listed: [5] | [8] | [9]
inactive: all other assays above

NCCNCCO
not listed: [7] | [8] | [9]
inactive: all other assays above

CNCCc1ccccn1
not listed: [5] | [8] | [9]
inactive: all other assays above

CC(=O)N[C@H]1[C@H]([C@H](O)[C@H](O)CO)OC(C(=O)O)=C[C@@H]1N=C(N)N
not listed: [5] | [8] | [9]
inactive: all other assays above

CN1[C@@H]2CC[C@H]1CC(NC(=O)n1c(=O)[nH]c3ccccc31)C2 (stereo partly specified)
not listed: [7] | [8] | [9]
inactive: all other assays above

CCCCC(=O)O[C@]1(C(=O)CO)[C@H](C)C[C@H]2[C@@H]3CCC4=CC(=O)C=C[C@]4(C)[C@@]3(F)[C@@H](O)C[C@@]21C
not listed: [5] | [8] | [9]
inactive: all other assays above

CC(CCc1ccccc1)NCC(O)c1ccc(O)c(C(N)=O)c1 (stereo unspecified)
not listed: [5]
inactive: all other assays above

CCC(=O)Oc1ccc2c(c1)CC[C@@H]1[C@@H]2CC[C@]2(C)[C@@H](OC(=O)CC)CC[C@@H]12
inactive: [1] | [2] | [3] | [4] | [7]

CCCCCCCCCCCC[N+](C)(C)CC(=O)O
not listed: [7] | [8] | [9]
inactive: all other assays above

O=C(O)c1ccc(OCCn2ccnc2)cc1
not listed: [5] | [8] | [9]
inactive: all other assays above
